This is a sample that favours compounds with a hit; in the whole collection about 21% have one here.
AMA1 RON2 block: AMA1-RON2 (P. falciparum) interaction inhibition. hit rate 0.2% among 360,000. AID 720542. AlphaScreen AMA1-biotinylated RON2 peptide binding. Potency, µM (titrated, usually from 58.2 µM), most hits filed as inhibitors; also: nearly all actives have a fitted effect of over 45% in size
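AMA1 (3D7) with his tag at 25 nM final met compounds first, then biotinylated RON2 peptide at 25 nM; detection used donor plus acceptor beads, 10 µg/mL apiece, read by AlphaScreen after 30 min at room temperature.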
Pf growth 48h: inhibits P. falciparum growth in the first generation, 48 h. hit rate 5.9% among 310,000. P. falciparum luciferase growth in erythrocytes, 48 h. Potency, µM (series often up to 28.7 µM), most hits filed as inhibitors. AID 504832
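Luciferase-expressing P. falciparum in infected erythrocytes (2% hematocrit, 0.1% parasitemia final) in RPMI 1640/0.5% Albumax were exposed to compound for 48 hours at 37 C, 5% CO2; growth read as luminescence.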
CHX counter: affects cycloheximide protein synthesis inhibition readout, counter-screen; cell reporter, cycloheximide protein synthesis inhibition counterscreen; max response, %; hit rate 12% among 300,000; AID 2314; in the data active = max response mostly above about 13%, no sharp cut-off; inactive = mostly below about 14%; also: read at 38.3 µM for the half of the compounds with a filed dose
HCV inh: HCV inhibition; Huh7.5.1 HCVcc-Cre infection, luciferase reporter, 44 h; Potency, µM (series often up to 41.8 µM), usual class: inhibitors; hit rate 3.4% among 340,000; AID 651820
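1,000 cells/well; 4 h culture; + compound; + HCVcc-Cre (~0.5 moi); 44 h; luciferase substrate, RT 15 min; read 15 sec.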
Pf growth 96h: P. falciparum growth inhibition at 96 hours; P. falciparum luciferase reporter growth, 96 h; hit rate 6.9% among 320,000; Potency, µM (highest dose often 28.7 µM), usual class: inhibitors
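Two parasite generations (96 h, 37 C, 5% CO2) of compound exposure in infected erythrocytes (0.05% parasitemia, 2% hematocrit). Luciferase-reporter P. falciparum; decreased luminescence indicates inhibited growth, aimed at apicoplast-acting delayed death.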
Shiga inhibitor: Shiga toxin inhibition; Vero cells, Shiga toxin protein synthesis inhibition reporter; inhibition, % at 38.7 µM; hit rate 9.2% among 290,000; AID 2315; in the data active = inhibition mostly above about 28%, no sharp cut-off; inactive = mostly below about 43%
Each line names hits and unclear results; the compound was inactive in the other large screens. Unless noted, calls follow the shape of the dose curve; as a rule, active = well fitted curve in the direction sought with a large enough effect; inconclusive = small, poorly fitted or top-dose-only effect, or another doubt; inactive = no such curve, though single readings can be large; an effect the other way counts as inactive or inconclusive.

N/C(=N\OC(=O)c1ccc(Cl)cc1)c1ccc(Cl)cc1	Pf growth 48h inconclusive, CHX counter 21, Pf growth 96h 2.6µM, Shiga inhibitor 54
O=C(c1ccc(CS(=O)c2ccccc2Cl)o1)N1CCN(c2ccccn2)CC1 (stereo unspecified)	HCV inh inconclusive, Pf growth 96h inconclusive
Oc1ccc(C2NCc3ccccc3-n3cccc32)cc1Cl (stereo unspecified)	Pf growth 48h 0.66µM
COc1ccc(NC(=S)Nc2cccnc2)c(OC)c1	Pf growth 96h 15µM
Cc1cc(C(=O)Nc2c(F)cc(F)cc2Br)cs1	Pf growth 96h 15µM
O=C(NC1CCCCC1)c1ccc(Br)o1	none
CN1C(=O)C(C)(C)c2cc(S(=O)(=O)N3CCCC(C(=O)NCc4ccccc4Cl)C3)ccc21 (stereo unspecified)	Pf growth 48h inconclusive, HCV inh inconclusive, Pf growth 96h inconclusive
O=C(CCC(=O)c1ccc(Cl)cc1)OCn1nnc2ccccc2c1=O	none (no result: Pf growth 48h, CHX counter, Pf growth 96h, Shiga inhibitor)
Cc1ccc(S(=O)(=O)Nc2nc(C)c(C(=O)NN)s2)cc1	CHX counter 20, Shiga inhibitor 54
O=C(OCCNc1nc(-c2ccccc2)nc2ccccc12)c1ccncc1	Pf growth 48h inconclusive, HCV inh 15.8µM
COc1cc(C(=O)Nc2nc3ccccc3s2)ccc1OCc1c(C)noc1C	Pf growth 48h 12µM, CHX counter 18, HCV inh inconclusive, Pf growth 96h inconclusive
COC(=O)C1=C(c2ccc(-c3ccccc3)c(F)c2)C[C@@H]2CC[C@H]1N2C(=O)N1CCc2cc(OC)c(OC)cc2C1	Pf growth 48h 5.9µM, HCV inh inconclusive, Pf growth 96h inconclusive (no result: CHX counter, Shiga inhibitor)
COc1ccccc1-c1nnc(SC(C)C(=O)O)n1-c1ccccc1 (stereo unspecified)	none
Cn1cccc1C(=O)NC1CCCCC1	HCV inh inconclusive (no result: CHX counter, Shiga inhibitor)
O=C(Nc1ccc(Cl)cc1)N1CCC(CO)(Cc2ccccc2)CC1	HCV inh inconclusive, Pf growth 96h 2.6µM
O=C1c2ccccc2NC(c2cccc(O)c2)N1Cc1ccco1 (stereo unspecified)	Pf growth 96h inconclusive
O=C(Nc1cccc(Br)c1)c1cccc(OC(=S)N2CCOCC2)c1	Pf growth 48h inconclusive, CHX counter 41.2, HCV inh inconclusive, Shiga inhibitor 43.6
CCOC(=O)N1CCC(Nc2ncnc3c2cnn3-c2ccc(C)cc2C)CC1	HCV inh 7.1µM
COc1cc2ccccc2cc1C(=O)Nc1ccc(C)cn1	CHX counter 48, HCV inh inconclusive, Shiga inhibitor 102
O=c1cc(N2CCCCC2)c(-c2ccccc2)nn1Cc1ccc(Cl)cc1	none
O=C(Nc1ccc(NC(=O)N2CCN(c3ccccc3O)CC2)cc1)N1CCN(c2ccccc2O)CC1	Pf growth 48h inconclusive, Pf growth 96h 5.9µM
O=C(OCCNc1nc(-c2ccccc2)nc2ccccc12)c1cccnc1	HCV inh inconclusive
O=C(CSCc1cnn(-c2ccccc2)c1-n1cccc1)NCc1cccs1	Pf growth 96h 4.7µM (no result: Pf growth 48h)
Cc1cccc(NC(=O)CN2CCN(C(=O)c3cnn(Cc4ccccc4)c3)CC2)c1C	Pf growth 48h inconclusive, Pf growth 96h inconclusive (no result: CHX counter, Shiga inhibitor)
CCc1ccc2[nH]c(=O)c(CN(CCN(CC)CC)C(=S)NCc3ccco3)cc2c1	Pf growth 48h 9.3µM, HCV inh inconclusive
Cc1c(C#N)c(N)nc(Cl)c1C#N	Pf growth 48h inconclusive
Cc1ccc(/C(N)=N/OC(=O)c2ccc(F)cc2)cc1	CHX counter 48.8, HCV inh inconclusive, Pf growth 96h inconclusive, Shiga inhibitor 91.4
COc1ccc(NC(=O)C(C)N=C2NS(=O)(=O)c3ccccc32)cc1S(N)(=O)=O (stereo unspecified)	HCV inh inconclusive (no result: CHX counter, Shiga inhibitor)
CC1CCC(NC(=O)c2cc3c(s2)CS(=O)(=O)C3)CC1 (stereo unspecified)	Pf growth 96h 11.7µM
COc1ccc2nc3cc(Cl)ccc3c(Nc3cc(CN4CCCC4)c(O)c(CN4CCCC4)c3)c2n1	Pf growth 48h 0.052µM, Pf growth 96h inconclusive (no result: AMA1 RON2 block, HCV inh)
COc1cccc(Nc2nc(-c3ccccc3O)nc3ccccc23)c1	HCV inh inconclusive (no result: Pf growth 48h)
Cc1nnc(SCC(=O)N2CC(C)OC(C)C2)n1-c1ccccc1 (stereo unspecified)	none
O=C(Nc1ccc(Cl)cc1)N1N=CCC1c1ccccc1 (stereo unspecified)	CHX counter 20, Pf growth 96h inconclusive
Cc1cccc(N/C(N)=N/c2nc(C)c(Cc3ccccc3)c(=O)[nH]2)c1	Pf growth 48h inconclusive, Pf growth 96h inconclusive

High-throughput results (PubChem)
